IL1B secr inh – inhibitors of inflammasome signaling (IL-1 beta secretion); THP-1 LPS/ATP IL-1B secretion, AlphaLISA, 16 h; active compounds read low; activity change, % at 57.5 µM; hit rate 4.7% among 360,000; AID 743279; in the data active = activity change below about -50%; inconclusive = mostly about -30% to -49%
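Secreted IL-1B measured by AlphaLISA bead assay after 16 h compound exposure of THP-1 cells; compounds (final up to 57.5 uM) added 1 h before LPS (250 ng/mL) and ATP (1.25 mM) stimulation; lower signal means less secretion.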
TDP1 block – blocks human tyrosyl-DNA phosphodiesterase 1 | Q9NUW8 | recombinant TDP1, AlphaScreen DNA substrate cleavage | Potency, µM (titrated, usually from 130 µM), inactives show at the highest dose activity change, negative = inhibition, usual class: inhibitors | hit rate 0.28% among 350,000; also: potency is read from the fitted curve at half-maximal effect; nearly all actives have a fitted effect of over 40% in size
Target sequence (Q9NUW8 whole entry, looked up): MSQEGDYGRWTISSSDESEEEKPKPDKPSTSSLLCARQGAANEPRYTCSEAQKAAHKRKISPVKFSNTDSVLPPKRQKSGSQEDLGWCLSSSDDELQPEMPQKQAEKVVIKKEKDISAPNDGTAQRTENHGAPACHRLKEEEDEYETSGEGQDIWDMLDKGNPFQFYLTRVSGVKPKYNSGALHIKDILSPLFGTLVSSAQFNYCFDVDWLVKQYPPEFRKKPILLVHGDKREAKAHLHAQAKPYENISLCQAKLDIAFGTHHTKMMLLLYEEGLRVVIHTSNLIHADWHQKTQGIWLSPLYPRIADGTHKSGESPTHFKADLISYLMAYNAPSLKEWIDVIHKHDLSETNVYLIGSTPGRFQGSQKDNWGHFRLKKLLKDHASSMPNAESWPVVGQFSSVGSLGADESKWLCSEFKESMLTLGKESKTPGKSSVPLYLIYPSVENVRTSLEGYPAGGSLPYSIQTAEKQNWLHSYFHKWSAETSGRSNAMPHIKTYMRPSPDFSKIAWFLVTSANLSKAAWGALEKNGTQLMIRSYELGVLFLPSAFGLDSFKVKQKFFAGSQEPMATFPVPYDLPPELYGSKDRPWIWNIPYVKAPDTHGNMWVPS
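Compounds were preincubated with Tdp1 (1 nM final) for 15 min at room temperature before substrate (15 nM final) started a 5 min reaction; beads (10 ug/ml final) were then added for 10 min before AlphaScreen detection.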
DT40 TDP1 CPT – growth inhibition of DT40 Tdp1-/-;hTDP1 cells with camptothecin (screen for TDP1 inhibitors); chicken DT40 Tdp1-/-;hTDP1 cells + 20 nM CPT, ATP luminescence, 48 h; Potency, µM (doses to about 46.2 µM), for the others: top-dose activity change, negative = growth inhibition, most hits filed as inhibitors; hit rate 12% among 420,000; also: potency is read from the fitted curve at half-maximal effect; nearly all actives have a fitted effect of over 55% in size
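Cell growth measured by CellTiter-Glo luminescence after a minimum 48 h, 37 C compound exposure with 20 nM CPT in Tdp1-knockout DT40 cells stably expressing hTDP1, seeded 400/well; qHTS titration format.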
Giardia killer – kills Giardia lamblia. hit rate 0.15% among 340,000. activity change, % at 7.66 µM, hits read low. Giardia lamblia trophozoite viability; in the data active = activity change below about -80%; inconclusive = between about -30% and that limit;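 also: parasites exposed to compound for two days anaerobically before the ATP read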
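Trophozoite viability was measured as ATP-dependent luminescence, read 15-30 min after reagent addition. Before that, parasites at 100 cells/well were exposed to compounds for 48 h, anaerobically, at 37 deg C.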
TDP1 cell noCPT – qHTS for Inhibitors of human tyrosyl-DNA phosphodiesterase 1 (TDP1): qHTS in cells in absence of CPT; DT40 Tdp1-/- hTDP1 cells, no CPT, ATP luminescence, 48 h; Potency, µM (top dose mostly 46.2 µM), without a hit: top-dose activity change, negative = growth inhibition, usual class: inhibitors; AID 686978, 2013; hit rate 15% among 420,000; also: potency is read from the fitted curve at half-maximal effect; nearly all actives have a fitted effect of over 55% in size
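A cellular qHTS used chicken DT40 cells lacking endogenous Tdp1 but carrying stably transfected human TDP1. Compounds were applied without camptothecin, and cell growth kinetics were judged by ATP-dependent luminescence after ≥48 hr.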
ELG1 repair inh – blocks ELG1-dependent DNA repair in HEK293T cells; HEK293T ELG1-luciferase reporter, luminescence, 16 h; DNA damage induced by 5-fluorouridine; Potency, µM (doses to about 46.1 µM), for the others: at the top dose activity change, negative = inhibition, most hits filed as inhibitors; hit rate 2.3% among 330,000; also: potency is read from the fitted curve at half-maximal effect; nearly all actives have a fitted effect of over 55% in size
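5-Fluorouridine DNA damage + compound/DMSO, 2,000 cells/well, 16 h, 37 °C/5% CO2. ONE-Glo, 30 min RT, luminescence. Readout = decrease in reporter signal.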
Starred values were filed as active, the others as inactive; ? = inconclusive; · = not tested or not shown; [ ] = remark or other dose. Only some compounds are listed: those with a hit (about 19% of all), similar ones and a draw of the others. Unless noted, calls follow the shape of the dose curve; as a rule, active = well fitted curve in the direction sought with a large enough effect; inconclusive = small, poorly fitted or top-dose-only effect, or another doubt; inactive = no such curve, though single readings can be large; an effect the other way counts as inactive or inconclusive. % is scaled to controls: 0 for no effect and ±100 for the full control effect.

SMILES | IL1B secr inh | TDP1 block | DT40 TDP1 CPT | Giardia killer | TDP1 cell noCPT | ELG1 repair inh
Cc1ccc(C)c(CNC(=O)c2sc3ncnc(N(C)C4CCCCC4)c3c2C)c1 | · | 0% | 23µM* | · | ? | ·
Cc1cccc(CCN(Cc2cc3cccc(C)c3[nH]c2=O)C(=O)N2CCOCC2)c1 | -7 | 7% | ? | 13 | -25% | ?
Cc1nn(-c2ccccc2)c(N2CCCC2)c1/C=N/NC(=S)Nc1ccc(F)cc1 | -12 | · | 5.8µM* | 9 | 8.2µM* | ·
COCCn1c(=O)c(-c2cc(F)cc(F)c2)nc2cnc(OC)nc21 | · | · | 5% | · | -9% | ·
Cc1ccc(CNC(=O)C23CN(Cc4ccccc4)CC2C(c2cccc([N+](=O)[O-])c2)=NO3)cc1 (centres undefined) | 0 | 12% | ? | -21 | 21µM* | -11%
CC(=O)Nc1ccc(NC(=S)NC(=O)c2ccc([N+](=O)[O-])cc2)cc1 | 8 | -1% | -9% | -13 | -6% | -21%
O=C(/C=C/c1ccc(F)cc1)NCC1Cc2cccc(-c3ncccn3)c2O1 (centres undefined) | · | · | ? | · | 18µM* | ·
CCN(CC)CCN(Cc1cc2cc(C)ccc2[nH]c1=O)C(=S)Nc1ccccc1 | ? | -3% | ? | -9 | ? | ?
CCS(=O)(=O)NCCc1csc2nc(-c3ccc(C)cc3)nn12 | · | 5% | 16µM* | · | ? | ·
COc1ccccc1Oc1nc2ccccn2c(=O)c1/C=C(\C#N)C(=O)Nc1c(C)n(C)n(-c2ccccc2)c1=O | · | 4% | 4% | -16 | -17% | ?
NC(=O)c1ccsc1NC(=O)COC(=O)c1c(F)cccc1Cl | 9 | -4%[56.1 µM] | ? | -2 | 8.2µM* | ?
COc1ccccc1-c1ccc(SCc2ccc(C)cc2)nn1 | -18 | -6% | ? | -3 | 15µM* | ?
CC(=O)N1CCc2cc(S(=O)(=O)Nc3cccc(C(F)(F)F)c3)ccc21 | -4 | 4% | 18µM* | 3 | 21µM* | ?
CC(C)(C)S(=O)N1Cc2cc(C(=O)NCc3ccc(Oc4ccccc4)cc3)nc(-c3cccc(-c4cc5ccccc5o4)c3)c2[C@H]1CCO (some centres undefined) | -52* | · | ? | · | 23µM* | ·
COCCn1c(=O)c(-c2cccs2)nc2cnc(OCc3ccccc3)nc21 | · | · | 39% | · | -9% | ·
Cn1cc(CN2CCC(C(O)c3cccs3)CC2)c(-c2cccc(Cl)c2)n1 (centres undefined) | ? | 3% | 5% | ? | -19% | -11%
CSC(SC)=C(C#N)C(=O)c1ccccc1 | -89* | 6% | 2.1µM* | -5 | 2.6µM* | -16%
COc1ccc(NC(=O)Cn2c(=O)n(CCCCCC(=O)NCc3ccc4c(c3)OCO4)c(=O)c3sccc32)cc1Cl | · | 5% | -11% | · | -30% | ·
COc1ccc(CCNC(=O)C2CCN(C(=O)c3cccs3)CC2)cc1 | 34 | 3% | -5% | 3 | -21% | -16%
Cc1ccc(SCCN2CCC(NC(=O)OCc3ccccc3)CCC2=O)cc1 (centres undefined) | 3 | · | ? | -8 | 18µM* | ?
O=C(NNC(=S)NC(=O)c1ccc(Br)cc1)c1ccc([N+](=O)[O-])cc1 | 11 | · | ? | -6 | 23µM* | 0%
COCCNC(=O)c1cc2c(c(-c3cccc(C#Cc4ccc(OC)c(OC)c4)c3)n1)[C@H](CCO)N(S(=O)C(C)(C)C)C2 (some centres undefined) | -20 | · | ? | · | ? | ·
CC(=O)NCCNc1nc2c(-c3cccc(C)c3)nnn2c2ccc(Cl)cc12 | · | 4% | 14% | · | 21% | ·
O=[N+]([O-])c1ccc(-c2nc(Cl)c3c(n2)CCCC3)o1 | -94* | · | 9.2µM* | · | 16µM* | ·
CCOc1ccc(NC(=O)CSC2=NN3CCCC(=O)N=C3S2)cc1 | 29 | 4% | ? | 12 | ? | 14%
SMILES | IL1B secr inh | TDP1 block | DT40 TDP1 CPT | Giardia killer | TDP1 cell noCPT | ELG1 repair inh
Cc1c(C)c(C)c(CO/N=C/c2cccs2)c(C)c1C | ? | 0% | ? | 5 | ? | ?
Cc1ccc(/C=C2/C(=O)N(c3ccccc3)C(=S)N2C)o1 | 0 | 3% | ? | -14 | 23µM* | ?
COc1ccc(O)c(CN2CCOc3c(cc(-c4cccc(OC)n4)cc3OC)C2)c1 | · | · | -3%[9.04 µM] | · | ? | ·
CC1C(=O)N(Cc2cn(CCC3OCCCO3)nn2)CCS(=O)(=O)N1Cc1ccc(-c2cccc(N(C)C)c2)cc1 (centres undefined) | 76 | · | ? | · | ? | ·
CN1CCN(CCOCCOc2c(Cl)cc(Cl)cc2Cl)CC1 | -8 | · | ? | 7 | 16µM* | ·
COc1cc(CN2CCC3(CCC(CNC(=O)c4ccco4)O3)CC2)ccc1O (centres undefined) | · | · | 12% | · | -3% | ·
COc1ccc(/C=C/C(=O)c2cc(F)ccc2OC(=O)c2ccccc2)cc1OC | ? | · | 0.41µM* | -1 | 0.41µM* | ·
O=C(c1ccco1)N1N=C(c2ccc3nccnc3c2)CC1c1ccccc1 (centres undefined) | -27 | 5% | ? | 34 | 18µM* | -8%
Cc1ccccc1-c1cc2nc(NCCc3ccncc3)n(C)c(=O)c2s1 | -29 | · | 16µM* | · | 15µM* | ·
O=C(CNC(=O)c1ccc2ccccc2c1)OC(C(=O)Nc1cc(C(F)(F)F)ccc1Cl)c1ccccc1 (centres undefined) | · | -13% | · | · | · | ·
